Test results published in PubChem BioAssay (NCI).
This is part of a sample that, as a whole, favours compounds with a hit. Of some 83,000 tested, about 20% had one in any assay.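 Activity criterion: percent growth below 10, measured after cells in 96-well plates were exposed to a single compound concentration for 48 hours.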 Activity calls are given as the source filed them.

Legend:
Assay in all cases: NCI-60 one-dose screen, 48 h (100 = growth as untreated, 0 = no growth, -100 = all killed)
Settings in all cases: 10 µM unless noted
[1] = system: HCT-15 colon
[2] = system: HT29 colon
[3] = system: SNB-75 CNS
[4] = system: SNB-19 CNS
[5] = system: U251 CNS
[6] = system: PC-3 prostate
[7] = system: SK-MEL-5 melanoma
[8] = system: UACC-62 melanoma
[9] = system: LOX IMVI melanoma
[10] = system: SK-MEL-28 melanoma

Measured: growth

CN1CCN(C(=O)OCCOCCOC(=O)N2CCN(C)CC2)CC1
inactive: [1] 96.3% | [2] 101% | [3] 80.8% | [4] 104% | [5] 103% | [6] 90.1% | [7] 104% | [8] 102% | [9] 90.9% | [10] 105%

COc1cccc(Nc2nc(NCCO)c3ccccc3n2)c1
inactive: [1] 88.6% | [2] 100% | [3] 63.7% | [4] 76.9% | [5] 73.7% | [6] 24.4% | [7] 78.2% | [8] 67.1% | [9] 75% | [10] 91.7%

COc1cc(CNCCCN2C(=O)c3ccc4c5c(ccc(c35)C2=O)C(=O)N(CCCNCc2cc(OC)c(OC)c(OC)c2)C4=O)cc(OC)c1OC
active: [1] -29.4% | [2] -47.6% | [3] -97.2% | [4] -92.3% | [5] -74.5% | [6] -54.8% | [7] -99.7% | [8] -90.2% | [9] -85.6% | [10] -91.7%

O=C1C=CC(=O)N1CCCCCCCCCCN1C(=O)C=CC1=O
inactive: [1] 92.4% | [2] 63.2% | [3] 95.7% | [4] 108% | [5] 76.9% | [6] 82.2% | [7] 95.8% | [8] 102% | [9] 42.9% | [10] 97%

Nc1cccc2c(=S)c3ccccc3[nH]c12
inactive: [1] 95.4% | [2] 117% | [3] 94.6% | [4] 89.8% | [5] 104% | [6] 82.5% | [7] 91.4% | [8] 87.6% | [9] 88.5% | [10] 114%

CN1CCN(c2ccc3nc(-c4ccc5nc(-c6ccc(C(F)(F)F)cc6)[nH]c5c4)[nH]c3c2)CC1
active: [9] -85.8%
inactive: [1] 80.4% | [2] 29.2% | [3] 29.6% | [4] 74.2% | [5] 34.7% | [6] 30.2% | [7] 44.2% | [8] 67.5% | [10] 63.2%

COc1ccc(OC2=CC(=O)c3ccc(C)nc3C2=O)cc1
inactive: [1] 76.1% | [2] 102% | [3] 53.4% | [4] 87.7% | [5] 96.4% | [6] 85.2% | [7] 83.5% | [8] 83.6% | [9] 75.6% | [10] 93.5%

Cc1oc2c(c1C(=O)N1CC[C@@H](N)C1)C(=O)c1c(c(O)c3ccccc3c1O)C2=O
inactive: [1] 20.7% | [2] 11.3% | [3] 31.8% | [4] 40% | [5] 23.8% | [6] 10.9% | [7] 42.7% | [8] 55.2% | [9] 24.9% | [10] 62.9%

Cc1c(C(=O)Nc2nc(-c3ccccc3)cs2)nnn1-c1ccccc1Br
active: [7] -68.6% [50 µM]
inactive: [1] 29.5% [50 µM] | [2] 16.3% [50 µM] | [3] 67.8% [50 µM] | [4] 61.1% [50 µM] | [5] 50.8% [50 µM] | [6] 44.8% [50 µM] | [8] 39.4% [50 µM] | [9] 12% [50 µM] | [10] 44.5% [50 µM]

COc1ccc(/C=N/OCC(O)CN2CCC(O)CC2)cc1OC1CCCC1 (stereo not given)
inactive: [1] 109% | [2] 104% | [3] 80% | [4] 95.9% | [5] 103% | [6] 94.7% | [7] 98.8% | [8] 103% | [9] 105% | [10] 105%

O=c1oc2ccccc2cc1-c1csc(N/N=C/c2cc3ccccc3nc2Cl)n1
inactive: [1] 101% | [2] 100% | [3] 96.7% | [4] 96.1% | [5] 97.2% | [6] 95% | [7] 98.4% | [8] 91.8% | [9] 101% | [10] 102%

O=C1c2ccccc2-c2cn(Cc3ccccc3)c3cccc(c23)C1c1cccnc1 (stereo not given)
active: [2] 4.25%
inactive: [1] 31.2% | [3] 23.2% | [4] 54% | [5] 25% | [6] 55.4% | [7] 21.7% | [8] 47.3% | [9] 57.4% | [10] 53.9%

CC1SC(c2ccc(Cl)cc2)N(CCc2cccs2)C1=O (stereo not given)
active: [1] 1.46% | [2] -40.2% | [3] -9.5% | [5] -8.49% | [6] -1.67% | [7] -99.2% | [8] -46.3% | [9] -85.2% | [10] 8.16%
inactive: [4] 12.4%

c1ccc2c(c1)oc1cc3c(cc12)nnc1cccn13
inactive: [1] 104% | [2] 103% | [3] 91.7% | [4] 108% | [5] 97.2% | [6] 100% | [7] 98.2% | [8] 106% | [9] 112% | [10] 116%

CN(C)c1ccc(/C=C(\C#N)c2cc3ccccc3n2C)cc1
inactive: [1] 20.6% | [2] 10.3% | [3] 20.8% | [4] 31% | [5] 19.4% | [6] 34.4% | [7] 19.3% | [8] 38.5% | [9] 31.5% | [10] 67.2%

O=c1c2cc(F)ccc2oc2c(NCCNCCO)nc3ccccc3c12
inactive: [1] 28.1% | [2] 16.7% | [3] 50.2% | [4] 45.1% | [5] 36.1% | [6] 38.6% | [7] 61.6% | [8] 77.7% | [9] 13.8% | [10] 50.2%

O=C1/C(=C/c2ccc([N+](=O)[O-])cc2)Oc2ccc(O)cc21
inactive: [1] 84.3% | [2] 46.8% | [3] 95.7% | [4] 90.7% | [5] 63.6% | [6] 87.9% | [7] 86.8% | [8] 41.4% | [9] 60% | [10] 107%

CCCCCCCC/C=C\CCCCCCCCOc1cccc(CC(=O)NCC[N+]2(C)CCOCC2)c1
inactive: [1] 96.7% | [2] 53.5% | [3] 49.9% | [4] 72.3% | [5] 51% | [6] 33.3% | [7] 99.8% | [8] 80.2% | [9] 91.3% | [10] 102%

COc1ccc(/C=N\N2CCOCC2)cc1OC1CCCC1
inactive: [1] 104% | [2] 106% | [3] 86.8% | [4] 95.8% | [5] 101% | [6] 101% | [7] 99.3% | [8] 92.7% | [9] 101% | [10] 116%

NS(=O)(=O)c1cc(Br)c2c(c1)S(=O)(=O)NCN2
inactive: [1] 112% | [2] 103% | [3] 117% | [4] 112% | [5] 107% | [6] 105% | [7] 111% | [8] 111% | [9] 113% | [10] 110%

O=C(c1ccc2ncc(-c3nc(NC4CC4)ncc3F)n2c1)N1CCOCC1
active: [3] -21.6% | [7] -51.8% | [9] -0.283%
inactive: [1] 23.8% | [2] 26.4% | [4] 45.8% | [5] 28.6% | [6] 52.6% | [8] 16.9% | [10] 45.4%

O=c1[nH]c(=O)n(Cc2ccc(F)cc2)cc1F
inactive: [1] 99.5% [50 µM] | [2] 114% [50 µM] | [3] 104% [50 µM] | [4] 100% [50 µM] | [5] 98.7% [50 µM] | [6] 107% [50 µM] | [7] 104% [50 µM] | [8] 101% [50 µM] | [9] 96.4% [50 µM] | [10] 109% [50 µM]

O=c1c2c(=NCCN3CCCC3)cc3c(=O)n(CCCN4CCOCC4)c(=O)c4c(-c5ccc(CN6CCCC6)cc5)cc(c(O)n1CCCN1CCOCC1)c2c4-3
active: [1] -30% | [2] -23.4% | [3] -83.5% | [4] -9.24% | [5] -19.4% | [6] -47.2% | [7] -44.6% | [8] -73.2% | [9] -78.2% | [10] -67.8%

O=c1oc2ccccc2cc1-c1csc(N=Nc2c(O)[nH]c3ccc(Cl)cc23)n1
inactive: [1] 99.5% | [2] 101% | [3] 93.3% | [4] 99.2% | [5] 94.6% | [6] 100% | [7] 104% | [8] 98.2% | [9] 97.7% | [10] 103%
